Test results as given in PubChem BioAssay (NCI).
Compounds without any hit were thinned out: in the full panel of roughly 83,000, 20% have a hit.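 Compound tested at a single concentration for 48 hours in 96-well plates; a percent growth value below 10 was scored as active.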 Values without a mark were called inactive. Active and inactive are the calls of the source.

Assays:
Experiment in all cases: NCI-60 one-dose screen, 48 h (100 = growth as untreated, 0 = no growth, -100 = all killed)
Settings in all cases: 10 µM unless noted
DU-145 prostate = test system: DU-145 prostate
K-562 leukemia = test system: K-562 leukemia
MDA-MB-231 breast = test system: MDA-MB-231 breast
RXF 393 renal = test system: RXF 393 renal
SF-268 CNS = test system: SF-268 CNS
SF-295 CNS = test system: SF-295 CNS
SF-539 CNS = test system: SF-539 CNS
UACC-257 melanoma = test system: UACC-257 melanoma
M14 melanoma = test system: M14 melanoma

SMILES: Nc1cc(N)c2nc(NCCc3ccc(Cl)c(Cl)c3)cnc2c1
- growth (DU-145 prostate): 101%
- growth (K-562 leukemia): -23.1% (active)
- growth (MDA-MB-231 breast): -23.5% (active)
- growth (RXF 393 renal): 51.1%
- growth (SF-268 CNS): 30.8%
- growth (SF-295 CNS): 89.4%
- growth (SF-539 CNS): 89.6%
- growth (UACC-257 melanoma): 90.4%

SMILES: COc1ccc(-c2cn3ccnc3c(-c3ccc4ncn(C5CCCCC5)c4c3)n2)cc1
- growth (DU-145 prostate): 18.2%
- growth (K-562 leukemia): 7.96% (active)
- growth (MDA-MB-231 breast): 28.9%
- growth (RXF 393 renal): -8.48% (active)
- growth (SF-268 CNS): 50.1%
- growth (SF-295 CNS): 7.49% (active)
- growth (SF-539 CNS): -43.4% (active)
- growth (UACC-257 melanoma): 73.7%
- growth (M14 melanoma): 10.8%

SMILES: O=C1c2cc([N+](=O)[O-])ccc2-c2cc(Cl)c(NC(=O)C(F)(F)F)cc21
- growth (DU-145 prostate): 112%
- growth (K-562 leukemia): 88.6%
- growth (MDA-MB-231 breast): 109%
- growth (RXF 393 renal): 87.5%
- growth (SF-268 CNS): 107%
- growth (SF-295 CNS): 111%
- growth (SF-539 CNS): 95.4%
- growth (UACC-257 melanoma): 128%
- growth (M14 melanoma): 110%
